SMILES strings stand for the structures. Inconclusive results are not listed. Activity calls are given as the source filed them. Unless noted, calls come from the whole dose curve; as a rule, active = well fitted curve in the direction sought with a large enough effect in the repeat runs; inconclusive = weak or mixed curves; inactive = no such curve, though single readings can be large; an effect the other way counts as inactive or inconclusive.

A short description of experiment [1]: qHTS assay to identify small molecule antagonists of the vitamin D receptor (VDR) signaling pathway - cell viability counter screen (AID 743225). Note: nearly all actives have a fitted effect of over 50% in size. The essentials: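 Parallel cytotoxicity test: VDR-UAS-bla HEK 293T, 3 nM (final) 1-alpha,25-dihydroxyvitamin D3 with test compound, 16 h, 37C. Endpoint is CellTiter-Glo luminescence in the same wells.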
(In general: In qHTS, concentration-response curves come from the screen itself.)

Experiment [2] is described as follows: qHTS assay to identify small molecule agonists of the NFkB signaling pathway - cell viability counter screen (AID 1159515; calls by dose curve; note: nearly all actives have a fitted effect of over 55% in size). The essentials:
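Counter screen run alongside the NFkB-bla agonist assay: ME-180 reporter cells exposed to compounds for 5 hr, then lysed with CellTiter-Glo in the same wells. Luminescence, read after 30 min, reflects viable cells.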

Experiment [3] can be described thus: qHTS assay to identify small molecule agonists of the endoplasmic reticulum stress response signaling pathway (AID 1159516; active = well fitted activation curve with a large enough effect in the signal ratio in the repeat runs, not every such curve was filed as active; the % refers to the signal ratio; note: potency is the fitted concentration of half-maximal effect). The essentials: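 For this screen, HeLa cells stably carrying beta-lactamase under the ER stress response element received test compounds, positive controls or DMSO for 5 hr at 37 C; B/G FRET substrate was then added and dual-wavelength emission recorded.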

Experiment [4] can be described thus: qHTS assay to identify small molecule agonists of the endoplasmic reticulum stress response signaling pathway - cell viability counter screen (AID 1159517; calls by dose curve; note: nearly all actives have a fitted effect of over 50% in size). The essentials: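 ESRE-bla HeLa cells (1,500/well) were plated overnight at 37 C and exposed to compounds for 5 hr. After the 2 hr beta-lactamase substrate read, CellTiter-Glo went into the same wells, and luminescence was read after 30 min at room temperature.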

Experiment [5] is described as follows: qHTS assay to identify small molecule antagonists of the retinoid-related orphan receptor gamma (ROR-gamma) signaling pathway - cell viability counter screen (AID 1159520). Note: nearly all actives have a fitted effect of over 50% in size. The procedure, abridged:
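Cytotoxicity was read from cellular ATP (CellTiter-Glo luminescence) after 16 hr at 37 C with 1 uM doxycycline induction. The inducer was added 2 hr after compound transfer to Tet-on ROR gamma CHO cells.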

Experiment [6] addresses Nuclear receptor ROR-gamma (Homo sapiens) (UniProt P51449). Kind of experiment: qHTS assay to identify small molecule antagonists of the retinoid-related orphan receptor gamma (ROR-gamma) signaling pathway (AID 1159521;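 note: CHO cells with doxycycline inducible ROR-gamma driving an RORE luciferase reporter; top concentration of the series differs between compounds; nearly all actives have a fitted effect of over 50% in size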). The procedure, abridged:
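Decreased RORE-driven luciferase luminescence indicates antagonism. Tet-on RORγ CHO cells received compound, then 1 uM final doxycycline 2 h later; signal read after 16 h incubation.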

Experiment [7] is described as follows: qHTS assay to identify small molecule agonists of the AP-1 signaling pathway - cell viability counter screen (AID 1159525; calls by dose curve; note: nearly all actives have a fitted effect of over 55% in size). The procedure, abridged:
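Intracellular ATP by Cell Titer Glo luminescence (30 min, RT) in the same ME-180 AP-1-bla wells after the 5 h compound exposure at 37 °C. Normalised to tetra n-octyl ammonium bromide and DMSO controls.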

A short description of experiment [8]: qHTS assay to identify small molecule agonists of the AP-1 signaling pathway (AID 1159526; calls by dose curve).
Experiment [9] is described as follows: qHTS assay to identify small molecule antagonists of the retinoid acid receptor (RAR) signaling pathway - cell viability counter screen (AID 1159551). Note: nearly all actives have a fitted effect of over 35% in size. The procedure, abridged: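 Measured by luminescent ATP detection, viability reflects C3RL4 cells treated 6 h at 37 C with test chemicals in the presence of 1 uM (final) retinol.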
Experiment [10] in a line: qHTS assay to identify small molecule antagonists of the retinoic acid receptor (RAR) signaling pathway (AID 1159552; note: nearly all actives have a fitted effect of over 50% in size). The procedure, abridged: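 C3RL4 RARE-luc cells, overnight plating; retinol 1 uM final added right after compound; 6 hr 37 C; luciferase read at 30 min RT.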
Experiment [11] can be described thus: qHTS assay to identify small molecule antagonists of the estrogen related receptor (ERR) signaling pathway from Tox21 library - cell viability counter screen (AID 1224834). Note: nearly all actives have a fitted effect of over 30% in size. The essentials: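 Seeded ERR cells were rested 6 h at 37 C/5% CO2 before compounds, positive and negative controls or DMSO were added. Incubation continued for 17.5 h, and viability was then quantified by CellTiter-Fluor fluorescence.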

Experiment [12] has as its target Retinoic acid receptor RXR-alpha (Homo sapiens) (UniProt P19793). Kind of experiment: qHTS assay to identify small molecule agonists of the RXR signaling pathway (AID 1159527; calls by dose curve; note: nearly all actives have a fitted effect of over 35% in size). The essentials:
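16 hr incubation of compound-treated RXR-alpha-UAS-bla HEK 293T cells (2% charcoal-stripped FBS, 37 C) preceded a 2 hr room-temperature LiveBLAzer FRET substrate step and blue/green fluorescence measurement.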

Experiment [13] in a line: qHTS assay to identify small molecule agonists of the RXR signaling pathway - cell viability counter screen (AID 1159529). The essentials:
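In this parallel viability measure, GeneBLAzer RXR-alpha HEK 293T cells (2% charcoal-stripped FBS) were given a 5 hr preincubation, treated with compounds 16 hr at 37 C, and read by CellTiter-Glo luminescence.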

Experiment [14] is described as follows: qHTS assay to identify small molecule agonists of the retinoic acid receptor (RAR) signaling pathway (AID 1159553). Note: potency is the fitted concentration of half-maximal effect. The conditions noted are these: C3RL4 RARE luciferase reporter, agonist, 6 h; activation: at 73.3 µM (top of the series) unless noted. The procedure, abridged:
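6 hr compound exposure (DMSO vehicle) of overnight-plated C3RL4 RARE-luc cells at 37 C; luminescence quantified after 30 min RT with luciferase reagent.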

Sequence of Retinoic acid receptor RXR-alpha (Homo sapiens) (P19793 whole entry, looked up): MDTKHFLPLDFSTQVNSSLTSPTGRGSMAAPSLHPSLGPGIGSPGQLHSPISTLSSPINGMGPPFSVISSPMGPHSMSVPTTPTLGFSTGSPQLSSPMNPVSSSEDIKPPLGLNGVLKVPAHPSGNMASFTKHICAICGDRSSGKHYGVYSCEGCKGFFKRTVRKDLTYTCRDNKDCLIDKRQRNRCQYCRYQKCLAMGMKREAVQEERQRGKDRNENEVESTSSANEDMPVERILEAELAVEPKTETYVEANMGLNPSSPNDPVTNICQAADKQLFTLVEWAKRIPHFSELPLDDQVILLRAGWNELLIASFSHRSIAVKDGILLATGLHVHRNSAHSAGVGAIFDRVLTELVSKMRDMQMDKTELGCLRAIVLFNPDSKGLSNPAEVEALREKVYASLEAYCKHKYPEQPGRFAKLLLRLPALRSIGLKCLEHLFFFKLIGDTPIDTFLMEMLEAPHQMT

Take `c1ccc2c(c1)ccc1ncccc12`: the Potency result in experiment [1], in experiment [2], in experiment [3], in experiment [4], in [5] and in experiment [6] was “inactive” in each case. Also, the Potency result in experiment [7], in experiment [8], in [9], in experiment [10] and in experiment [11] was “inactive” in each case.

As to `c1ccc2cc3ccccc3cc2c1`, the Potency entry in experiment [1], in experiment [2], in experiment [4], in [5], in experiment [6] and in experiment [7] was “inactive” in each case. Moreover, the Potency entry in experiment [8], in [12], in experiment [13], in experiment [9], in experiment [10] and in experiment [11] was “inactive” throughout. For the same compound, the Potency in experiment [3] is 56.7 µM (active).

As for `CCCCCCCCCCC(CO)CCCCCCCC` (centres undefined), the Potency entry in [1], in [2], in experiment [3], in experiment [4], in experiment [5] and in experiment [7] was “inactive” in each case. Moreover, the Potency result in [8], in [12], in [13] and in experiment [11] was “inactive” in each case.

In the case of `CC1(C)C(C=C(Cl)Cl)C1C(=O)OCc1cccc(Oc2ccccc2)c1` (centres undefined), the Potency entry in [2], in experiment [3], in experiment [4], in experiment [5], in experiment [7] and in [8] was “inactive” each time. For the same compound, the Potency entry in [12], in [13], in experiment [9] and in experiment [11] was “inactive” throughout.

On to `C=CN1CCCC1=O`, for which the Potency entry in experiment [1], in [2], in experiment [3], in experiment [4], in [5] and in experiment [6] was “inactive” throughout. For the same compound, the Potency result in [7], in experiment [8], in experiment [12], in experiment [9] and in experiment [11] was “inactive” in each case.

For the compound `C=CCNCC=C`, the Potency result in experiment [1], in experiment [2], in experiment [3], in [4], in experiment [5] and in [7] was “inactive” each time. Moreover, the Potency result in [8], in experiment [12], in [13], in [10], in experiment [14] and in experiment [11] was “inactive” throughout.

On to `CC(=O)Nc1ccc2c(c1)Cc1cc(NC(C)=O)ccc1-2`, for which the Potency result in [1], in experiment [2], in [3], in experiment [4], in experiment [5] and in experiment [7] was “inactive” each time. In addition, the Potency result in experiment [8], in [12], in [9], in [10] and in experiment [11] was “inactive” each time. Moreover, the Potency in experiment [14] was 30.6 µM (active).

Regarding `CCO[Si](CCCNC(N)=O)(OCC)OCC`, the Potency entry in experiment [2], in experiment [3], in experiment [4], in experiment [5], in experiment [6] and in [7] was “inactive” each time. The Potency entry in [8], in experiment [12], in experiment [10], in experiment [14] and in experiment [11] was “inactive” in each case.

With `ClC/C=C/CCl`, the Potency entry in [1], in experiment [2], in experiment [3], in [4], in experiment [5] and in experiment [7] was “inactive” in each case. Further, the Potency result in experiment [8], in [12], in experiment [9], in experiment [10], in experiment [14] and in experiment [11] was “inactive” each time.

For the compound `CC/C=C\C/C=C\C/C=C\CCCCCCCC(=O)O`, the Potency result in experiment [1], in experiment [2], in experiment [3], in experiment [4], in experiment [5] and in experiment [6] was “inactive” in each case. Besides, the Potency entry in [7], in experiment [8], in experiment [9], in experiment [10], in [14] and in experiment [11] was “inactive” each time.

Values taken from PubChem BioAssay (Tox21).
